Screening results (PubChem BioAssay)
This is one part of a sample in which hits are shown more often than they occur.
RORg inh = ROR gamma (mouse) transcription inhibition; P51450; Drosophila S2 Gal4-RORgamma UAS-luciferase reporter, 20 h; Potency, µM (doses to about 53.6 µM), inactives show at the highest dose activity change, negative = inhibition, most hits filed as inhibitors; 5.4% of 310,000 active; AID 2551; note: potency is the fitted concentration of half-maximal effect; % is set by controls: 0 for no effect and ±100 for the full control effect; nearly all actives have a fitted effect of over 60% in size
Target sequence (P51450 whole entry, looked up, the tested form may be a part): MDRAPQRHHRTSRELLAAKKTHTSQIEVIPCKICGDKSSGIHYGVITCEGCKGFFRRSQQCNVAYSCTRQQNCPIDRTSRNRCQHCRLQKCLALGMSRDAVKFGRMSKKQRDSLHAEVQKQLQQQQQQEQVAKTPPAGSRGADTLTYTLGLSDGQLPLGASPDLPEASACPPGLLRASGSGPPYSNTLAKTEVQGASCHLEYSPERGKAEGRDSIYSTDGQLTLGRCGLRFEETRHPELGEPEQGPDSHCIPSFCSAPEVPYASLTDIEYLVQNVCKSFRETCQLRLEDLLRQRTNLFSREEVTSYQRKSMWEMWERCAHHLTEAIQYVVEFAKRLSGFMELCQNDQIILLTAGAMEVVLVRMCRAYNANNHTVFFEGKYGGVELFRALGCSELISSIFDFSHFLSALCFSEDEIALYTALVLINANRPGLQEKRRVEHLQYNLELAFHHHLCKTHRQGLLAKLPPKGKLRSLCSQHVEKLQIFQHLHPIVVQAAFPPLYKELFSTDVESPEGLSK
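Luminescence from a UAS-regulated Photinus luciferase reporter in stably transfected Drosophila Schneider cells is measured; decreased signal marks ROR gamma inhibition. Fusion expression is induced by 700 uM copper sulfate for 20 hr.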
ERG Ets-DNA blk = ERG Ets/DNA interaction inhibition; P11308; fluorescence polarization, His-ERG Ets domain / labelled DNA; Potency, µM (highest dose often 76.9 µM), without a hit: top-dose FP activity, negative = inhibition, actives largely listed as inhibitors; 0.028% of 370,000 active; active = well fitted inhibition curve with a large enough effect in the polarisation, with a control signal flat; inconclusive = small, poorly fitted or top-dose-only effect, or effect the other way, or a change in a side signal; inactive = no such curve, though single readings can be large or run the other way; the % refers to the polarisation;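 note: polarization taken with two DNA probes labelled with fluorescein and Texas red; potency is the fitted concentration of half-maximal effect; % of control where 0% means no effect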
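His-tagged ERG Ets domain (1 uM in the protein solution; 300mM KCl, 50mM Tris-HCl, 1mM EDTA, 1mM DTT, pH 7.5) received compound, then a probe mix of 5 nM fluorescein-DNA and 100nM Texas-615-DNA. Fluorescence polarization was read for both dyes.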
a7 integrin act = activates integrin-mediated alleviation for muscular dystrophy. 0.064% of 350,000 active. Potency, µM (doses to about 38.3 µM), for the others: at the top dose activation, actives largely listed as activators. AID 624291. alpha7betagal myoblasts, beta-gal FDG fluorescence, 48 h;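 note: potency is the fitted concentration of half-maximal effect; 100% = response of the positive control SU9516; nearly all actives have a fitted effect of over 60% in size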
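Alpha7betagal+/- myoblasts (passage 13) were plated 16-24 hr, then exposed to compounds (1:260 dilution of DMSO stock) for 48 hours at 37C. After MPER lysis, β-galactosidase reporter activity was read as FDG fluorescence (ex 480/em 540) after 30 minutes.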
Gal4-VP16 FLuc = counter-screen for ROR gamma inhibitors: Gal4-VP16 reporter; Drosophila S2 Gal4-VP16 UAS-luciferase, luminescence, 20 h; Potency, µM (series often up to 53.6 µM), for the others: at the top dose activity, negative = inhibition, hits mostly inhibitors; 3.5% of 310,000 active; AID 2546;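 note: Gal4-VP16 expression switched on by copper sulfate through the metallothionein promoter; potency is the fitted concentration of half-maximal effect; % is set by controls: 0 for no effect and ±100 for the full control effect; nearly all actives have a fitted effect of over 50% in size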
Giardia killer = kills Giardia lamblia. Giardia lamblia trophozoite viability. AID 540267. activity change, % at 7.66 µM, hits read low. 0.15% of 340,000 active; in the data active = activity change below about -80%; inconclusive = between about -30% and that limit;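 note: parasites exposed to compound for two days anaerobically before the ATP read; % is set by controls: 0 for no effect and ±100 for the full control effect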
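Anaerobic 48 hrs incubation at 37 deg C of 100 trophozoites/well with test compounds; ATPLite 1-Step luminescence, 15-30 min RT, reports cellular ATP as viability.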
An asterisk follows results filed as active; ? = inconclusive; . = no result given; [ ] = remark or other dose. Unless noted, calls come from the whole dose curve; as a rule, active = well fitted curve in the direction sought with a large enough effect; inconclusive = small, poorly fitted or top-dose-only effect, or another doubt; inactive = no such curve, though single readings can be large; an effect the other way counts as inactive or inconclusive.

SMILES	RORg inh	ERG Ets-DNA blk	a7 integrin act	Gal4-VP16 FLuc	Giardia killer
Cc1cc(/C=N/NC(N)=S)c(C)n1-c1ccc(Br)cc1	0.56µM*	0%	-8%	-2%[10 µM]	-10
C/C(=N\Nc1ncc(Cl)cc1Cl)c1ccc(N2CCOCC2)cc1	5µM*	6%	22%	?	15
COCCCNC(=S)Nc1cc2oc3ccccc3c2cc1OC	5.6µM*	2%	4%	7.1µM*	5
Cc1ccc(C)c(NC(=S)NNC(=O)c2ccco2)c1	2.2µM*	2%	-7%[7.66 µM]	-7%	-10
CCC(=O)N1CCN(c2ccc(NC(=O)c3ccc([N+](=O)[O-])o3)cc2Cl)CC1	10µM*	-1%	?	-11%	-92*
Cc1cc(NC(=O)CSc2nc3ccccc3[nH]2)n(-c2ccccc2)n1	26%	-10%	-7%	-5%	12
C[C@@H]1CCCCO[C@H](CN(C)Cc2ccc(C(F)(F)F)cc2)[C@@H](C)CN([C@H](C)CO)C(=O)c2cc(NS(=O)(=O)c3cn(C)cn3)ccc2O1	.	.	6%	.	.
CC(C)(C)N=Cc1c(O)ccc2oc3c(c12)CCCC3	-36%	-1%	10%	-12%	4
O=c1[nH]c(S)nc2sc3c(c12)CCCC3	13µM*	-4%	-33%	-20%	0
Cc1ccc(C(=O)CC(=O)COc2ccc(Cl)cc2)cc1	13µM*	10%	-13%	10µM*	-11
CN(C)S(=O)(=O)c1ccc(C(=O)Nc2nc3ccccc3[nH]2)cc1	11µM*	39%	8.9µM*	?	6
Cc1ccc2c(c1)sc(=NC(=O)c1cccs1)n2C	8.9µM*	-6%	-3%	7.9µM*	?
CC(C)NC(=O)NC(=O)COC(=O)c1ccccc1F	11µM*	-17%	11%	-12%	-7
CCN(CC)c1ccc(NC(=S)NC(=O)Cc2ccccc2)cc1	2.5µM*	-2%	25%	2.5µM*	1
COc1ccc2ccccc2c1/C=N/NC(=S)NCCN1CCOCC1	4.5µM*	-6%	7%	4.5µM*	21
CON(C)C(=O)c1nnc2c(n1)[nH]c1ccccc12	1%[10 µM]	.	.	-6%[10 µM]	.
C[C@H](NC(=O)c1nc[nH]c1C(=O)N[C@@H](Cc1ccccc1)C(=O)OCc1ccccc1)C(=O)OCc1ccccc1	11µM*	4%	-26%	?	2
O=C(Nc1ccc(N2CCCCCC2)cc1)c1ccccc1Cl	18%	1%	-52%	7%	6
O=c1c(-c2n[nH]c(=S)n2-c2ccccc2)cccn1Cc1cccc(Cl)c1	13µM*	7%	-27%	-9%	17
Cc1ccc2nc(-c3ccc(NC(=O)COC(=O)c4ccco4)cc3)sc2c1	0.4µM*	-3%	-18%	7.1µM*	-14
COc1ccc(-c2csc3nc(-c4cccnc4)nc(N4CCC(C(N)=O)CC4)c23)cc1OC	-38%	2%	?	-19%	?
O=C1N/C(=N\N=C\c2ccco2)SC1Cc1ccccc1[N+](=O)[O-] (centres undefined)	3.2µM*	0%	-18%	5µM*	15
OCCNC(=S)NCCc1ccccc1	-10%	-3%	11%	16%	12
FC(F)(F)c1cccc(Cc2noc(CN3CCCCC3c3ccccn3)n2)c1 (centres undefined)	22µM*	13%	?	-8%	-4
CC(C)CC(=O)Nc1ccc2oc(-c3cccnc3)nc2c1	5%	.	26%	1%	-18
SMILES	RORg inh	ERG Ets-DNA blk	a7 integrin act	Gal4-VP16 FLuc	Giardia killer
CCNc1ncc2nc(-c3ccc(OC)cc3)c(=O)n(CCC#N)c2n1	5%	.	.	-4%	.
O=C(Nc1ccc(Cl)cc1C(F)(F)F)C(Sc1nnc(-c2cccs2)o1)c1ccccc1 (centres undefined)	-27%	-3%	-10%	2%	4
CC(=O)OCC1OC(C#CCC2CCCCC2)C=CC1OC(C)=O (centres undefined)	?	.	.	-13%[10 µM]	.
Cc1cc(S(=O)(=O)n2ccnc2C(C)C)cc([N+](=O)[O-])c1C	.	0%	.	.	.
COc1ccc(NC(=O)c2cccc([N+](=O)[O-])c2)cc1	0%	-2%	0%	-10%	-3
N#C/C(=C\Nc1ccccc1O)c1nc2ccccc2o1	?	4%	0%	3.5µM*	-22
CCOC(=O)c1ccc(N2CCN(C(=O)c3ccccc3)CC2)c(NC(=O)c2ccco2)c1	?	11%	6%	-2%	8
CCCC(=O)Nc1nnc(SCc2cc(=O)c3ccc(C)cc3[nH]2)s1	.	1%	.	.	.
C=C(C(=O)C(C)(C)O)C(O)c1ccc([N+](=O)[O-])cc1 (centres undefined)	-10%	.	.	-3%	.
CCOc1cc(C(=O)N(CC)CC(=O)Nc2c(F)cccc2F)ccc1OCC(=O)N1CCCCC1	.	-7%	-21%	.	3
COc1cc2ncnc(Nc3cccc(Br)c3)c2cc1OC	?	.	.	-6%	.
CC1(C(=O)NC(=S)N(CCC#N)Cc2cccnc2)CC1(Cl)Cl (centres undefined)	1.4µM*	.	.	?	.
O=C(NC(=S)Nc1ccc(NC(=O)c2cccs2)cc1)c1cc2ccccc2o1	7.1µM*	-1%	-24%	7.9µM*	1
CC(=O)Nc1ccc(N=NC2C(=O)N(C(N)=S)N=C2C)cc1 (centres undefined)	5µM*	1%	?	8.9µM*	-1
Cc1ccccc1OCCn1cc(C(=S)N2CCN(C)CC2)c2ccccc21	13µM*	2%	-16%	-15%	7
COc1ccc(-c2c(-c3ccc(OCC(=O)NN)cc3O)n[nH]c2C(F)(F)F)cc1	6.3µM*	0%	-3%	4.5µM*	-2
Cc1ccc(NC(=S)Nc2ccc(Br)cc2)cc1	7.9µM*	-12%	15%	?	-5
S=C(NCc1ccncc1)Nc1ccccc1	18%	14%	?	2%	-7
Cc1ccc(NC(=S)N2CCN(Cc3ccc4c(c3)OCO4)CC2)c(C)c1	.	0%	4%	.	9
O=C(N/N=C/c1cccs1)c1cccc(NC(=O)c2ccc(Cl)cc2)c1	10µM*	.	.	13µM*	.
O=C(c1cc(-c2ccc(Br)cc2)on1)N1CCc2ccccc2C1	25%	2%	5%	-5%	6
Cc1ccc(NC(=O)CSCC(=O)Nc2cc(S(=O)(=O)N3CCOCC3)ccc2OC(C)C)cc1	.	7%	-13%	.	-2
COC(=O)CSc1nc(N)c2c3c(sc2n1)CCCC3	?	-5%	25%	5%	2
O=C(CCNC(=O)c1ccccc1Cl)NN=Cc1ccccc1[N+](=O)[O-]	.	-9%	-10%	.	-2
Cc1ccc2nsnc2c1NC(=O)c1ccc([N+](=O)[O-])cc1	7.9µM*	1%	-35%	?	-12
CCC(NC(=O)NNC(N)=S)(C(F)(F)F)C(F)(F)F	11µM*	-4%	?	-15%	2
Cc1cccc(N=C2NC(=O)/C(=C/c3cccs3)S2)c1	?	9%	14%	13µM*	9
Cc1cc(C(=O)OCC(=O)NC(=O)C2CCCCC2)ccc1[N+](=O)[O-]	.	.	.	.	15
